The structures appear in SMILES notation. Several values for one entry are separate records, joined by “and”; a condition that tells them apart may be missing. Equal entries are not always repeated. Among all 480,000 compounds or so, about 740 (0.15%) were called active. Cut-off read from the data, not from the text of the source: active = activity change below about -30%; inconclusive = mostly about -25% to -30%; inactive = weaker than that. Shown is part of a subset that was picked to be rich in actives. Some compounds were tested as several samples or in several runs, with calls that do not always agree.

The target of the test is L-lactate dehydrogenase A chain (Homo sapiens) (UniProt P00338). Kind of test: qHTS assay for inhibitors of human lactate dehydrogenase.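 Note: values are at about 110 or 230 µM; plate controls were DMSO wells for no effect and wells without enzyme for full effect.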 The following applies: purified LDHA, NADH/diaphorase-resazurin fluorescence; stronger effect = lower value. A digest of the protocol: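 Human LDH5 (2 nM) was incubated with 0.06 mM NADH and 0.2 mM pyruvate for 5 min at room temperature in Tris pH 7.4. Remaining NADH was coupled through diaphorase/resazurin, and resorufin fluorescence was read at 0 and 20 min.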
A general note: qHTS replaces the single test concentration by a dilution series.
Consider `CCc1nn2c(=O)cc(CN(CC)Cc3ccc(OC)cc3)nc2s1`, for which the activity change was 0.31% (inactive).
In the case of `Cc1ccc(N(CC(=O)N2CCN(C/C=C/c3ccccc3)CC2)S(C)(=O)=O)cc1` it was -0.0793% (inactive).
The figure for `Cc1cc(-c2nc3ncccc3o2)ccc1NC(=O)CC12CC3CC(CC(C3)C1)C2` is -0.587% (inactive).
In the case of `COc1ccc2oc(=O)c(S(=O)(=O)N3CCCCCC3)cc2c1` it was -6.37% (inactive); in that of `O=C(CCC1NC(=O)c2ccccc2NC1=O)NC1CCCC1` (stereo not drawn), -4.57% (inactive).
As for `N#C/C(=C/c1ccccc1)c1ccc(C(F)(F)F)cn1`, the activity change is -3.61% (inactive).
In the case of `CCN(CC)C(=O)c1ccc(CSC(F)F)o1` it was -3.64% (inactive); in that of `COc1cccc2cc(C(=O)N3CCN(c4cccc(C(F)(F)F)c4)CC3)c(=O)oc12`, 3.43% (inactive).
Take `Fc1ccc(-n2c(Cc3ccccc3)nnc2SCc2ccc(Br)cc2)cc1`: the activity change was 11.5% (inactive).
The figure for `CC(C)(C)c1ccc(/C=N/NC(=O)c2ccccc2)cc1` is 12.2% (inactive); for `CCN(CC)S(=O)(=O)c1ccc(C)c(NC(=O)COc2ccc(Br)cc2Cl)c1` it is -4.43% (inactive).
In the case of `Cc1[nH]c2ccccc2c1C(=O)C(C)Sc1ccc2c(c1)OCCCO2` (stereo not drawn), the activity change is 7.43% (inactive).
In the case of `Oc1ccc2ccccc2c1C=NCCc1ccccc1` it was 43.7% (inactive); in that of `O=C(O)CCC(=O)Nc1ccc2c(C(C(=O)O)N3CCN(c4ccccc4)CC3)c[nH]c2c1` (stereo not drawn), -5.22% (inactive).
Consider `O=[N+]([O-])c1cc(S(=O)(=O)Nc2ccc(Cl)cc2)ccc1N/N=C/c1ccccc1C(F)(F)F`, for which the activity change is 3.88% (inactive).
In the case of `Cc1c(C(N)=O)[n+](=O)c2ccccc2n1[O-]` it was -7.73% (inactive).
Regarding `CCNC(=O)c1nnc(C(=O)Nc2cccc(Cl)c2)s1`, the activity change was 6.18% (inactive).
On to `CC1=C/C(=N\NC(N)=S)C(C)C1` (stereo not drawn), for which the activity change is 1.95% (inactive).
In the case of `O=C(COc1ccccc1C(=O)Nc1ccccc1)NC1CC1`, the activity change is 2.72% (inactive).
In the case of `O=S(=O)(c1ccc2c(c1)OCCO2)c1nc(-c2cccc(Cl)c2)oc1N1CCOCC1` it was -9.35% (inactive).
`Cc1ccc(-c2ccccc2N)cc1`: the activity change was -2.5% (inactive).
The figure for `O=[N+]([O-])c1cc(S(=O)(=O)Nc2ccccc2NS(=O)(=O)c2cccs2)ccc1Cl` is 13.9% (inactive).
`Clc1cc(Cl)c(N/N=C/c2ccc(Br)cc2)c(Cl)c1`: the activity change is 1.46% (inactive).
As to `Cc1ccccc1NC(=O)Cc1nnc(SCC(=O)c2ccc(C#N)cc2)n1C`, the activity change was 2.1% (inactive).
The figure for `O=C1CN(CC(=O)Nc2c(Cl)cc(Cl)cc2Cl)CCN1` is -9.74% (inactive); for `CCN(CC(=O)NCc1cccs1)C(=O)c1cccc(S(=O)(=O)N(C)c2ccc(C)cc2)c1` it is 2.57% (inactive); for `COc1cc(CN2C(=O)C(=O)c3cccc(C)c32)ccc1OCCC(C)C` it is 5.04% (inactive).
The figure for `CC(=O)NC(Cc1c[nH]c2ccccc12)C(=O)N1CCC1` (stereo not drawn) is -6.31% (inactive); for `CC(=O)Nc1cccc(NC(=O)c2cnn(-c3ccccc3F)c2C(F)(F)F)c1C` it is 9.39% (inactive); for `CN1CCN(CCC2(Cc3ccccc3)CCOC(C)(C)C2)CC1` (stereo not drawn) it is -4.19% (inactive).
In the case of `Cc1ccc(-c2nc(=N)sn2Cc2ccccc2)cc1` it was -80.9% (active).
Turning to `CCN(CC(=O)Nc1cccc(S(=O)(=O)N2CCCCC2)c1)Cc1ccccc1`, the activity change is -5.08% (inactive).
The figure for `COc1ccc(Nc2ccccc2)cc1` is 15% (inactive); for `Fc1cccc(Cl)c1CNc1ccc(Cl)cc1` it is 11.8% (inactive); for `COc1ccc(-c2cc(C(=O)O)c3cc(C)ccc3n2)cc1OC` it is 6.4% (inactive).
With `C=CCOc1ccc(NC(C)=O)cc1`, the activity change was 8.6% (inactive).
For `CCOc1ccccc1N(CC)C(=O)Cc1noc2ccccc12`, the activity change is 1.93% (inactive).
The figure for `Cc1c(CC(=O)NCCCN2CCOCC2)c(=O)oc2cc(O)ccc12` is 1.59% (inactive).
Take `Cc1cc(Nc2cccc(Cl)c2)n2nc(Cc3ccccc3)nc2n1`: the activity change is -15% (inactive).
In the case of `CCCCCCCCCOc1ccc(C(=O)c2ccccc2)cc1`, the activity change was 2.28% (inactive).
On to `Cc1cc(OC(=O)c2c(Cl)cccc2Cl)nc(C)n1`, for which the activity change was -6.35% (inactive).
As for `CCCn1c(N2CCN(C(=O)c3cccc(OC)c3)CC2)nc2sc3c(c2c1=O)CCCC3`, the activity change was -1.23% (inactive).
In the case of `O=C(O)c1cc(NC(=O)c2ccc(Cl)s2)cc(C(=O)O)c1` it was -9.52% (inactive); in that of `CCCn1nc(C(=O)Nc2ccc(OC)c(NC(C)=O)c2)c2ccccc2c1=O`, -2.1% (inactive).
For the compound `COCCN1C(=O)C(=O)/C(=C(/O)c2ccc3c(c2)OCCO3)C1c1cccc(O)c1` (stereo not drawn), the activity change was 9.53% (inactive).
Consider `Cc1cc2oc(=O)cc(CN3CCCCCCC3)c2cc1C`, for which the activity change is 3.97% (inactive).
The figure for `Cn1c(=O)c2c(ncn2CC(=O)Nc2cccc(F)c2)n(C)c1=O` is 0.764% (inactive); for `CC/C(=C(/c1ccccc1)c1ccc(OCC[N+](C)(C)C)cc1)c1ccccc1` it is -30.9% (active); for `Cc1cccc(N2CCN(Cc3ncc(-c4ccc(Cl)cc4)o3)CC2)c1` it is 6.83% (inactive).
Regarding `Cc1nc(-c2ccc(F)cc2)c(CC(=O)N2CCN(S(=O)(=O)c3ccc(F)cc3)CC2)s1`, the activity change was 7.31% (inactive) and -4.86% (inactive).
The figure for `O=C(COc1ccccc1F)OCc1cc(=O)n2nc(C3CCCCC3)sc2n1` is -0.186% (inactive) and -35% (active); for `CCOC(=O)c1c(C)[nH]c(C(=O)COc2cc(Cl)ccc2Cl)c1C` it is -3.64% (inactive).
The figure for `c1ccc(COc2ccc(CNc3ccccc3)cc2)cc1` is -2.65% (inactive).
